Rows were chosen to be rich in hits. Some 2.3% of all compounds tested hit in one or more screens of this group.
CHRM1 agonist = activates human CHRM1 receptor; P11229; CHO-K1 hM1, Fluo-8 calcium fluorescence, agonist mode; 0% DMSO, 100% acetylcholine EC100; activation, % at 3 µM; 0.33% of 360,000 active;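 active means activation above the run's mean compound activation plus 3 SD, cut at about 16% in these data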;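 further: peak over basal fluorescence ratio within a 140 s kinetic read after compound addition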
Target sequence (P11229 whole entry, looked up): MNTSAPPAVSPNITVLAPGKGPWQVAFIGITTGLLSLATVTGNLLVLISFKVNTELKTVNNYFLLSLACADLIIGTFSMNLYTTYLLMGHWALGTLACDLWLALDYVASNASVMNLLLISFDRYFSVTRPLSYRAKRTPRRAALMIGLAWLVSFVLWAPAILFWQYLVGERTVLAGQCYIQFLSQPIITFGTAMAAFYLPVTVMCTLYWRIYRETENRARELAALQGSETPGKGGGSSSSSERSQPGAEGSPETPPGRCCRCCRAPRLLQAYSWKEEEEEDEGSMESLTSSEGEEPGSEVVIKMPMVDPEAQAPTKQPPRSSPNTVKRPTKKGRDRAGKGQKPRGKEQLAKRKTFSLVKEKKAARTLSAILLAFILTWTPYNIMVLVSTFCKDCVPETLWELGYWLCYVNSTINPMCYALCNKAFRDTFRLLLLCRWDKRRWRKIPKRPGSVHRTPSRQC
CHRM1 antagonist = antagonists of human M1 muscarinic receptor; P11229; CHO-K1 hM1, Fluo-8 calcium fluorescence, ACh EC80 antagonist; inhibition, % at 3 µM; 1.3% of 360,000 active; AID 588852;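 active means percent inhibition above its own plate's cutoff, namely the mean of that plate's compound wells plus 3 SD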;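 further: peak over basal fluorescence ratio during 140 s after agonist addition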
CHO-K1 Ca antag = nonselective inhibitor or artifact in parental CHO-K1 cells; 0.6% of 360,000 active; ATP-induced calcium, Fluo-8 fluorescence; inhibition, % at 3 µM;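 active means inhibition above a per-plate cutoff, the plate's mean sample inhibition plus 3 SD, cut at about 24% in these data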
M1 PAM = human CHRM1 positive allosteric modulation | P11229 | CHO-K1 hM1, Fluo-8 calcium fluorescence, ACh EC20; 0% = ACh EC20, 100% = maximal ACh | activation, % at 3 µM | 0.088% of 360,000 active | AID 588819; in the data active means activation above about 19%, passing the limit was not always enough
M1 ag parental = M1 agonist counterscreen hit in parental CHO-K1 cells; activation, % at 3 µM; Fluo-8 calcium fluorescence; scaled to maximal ATP response, vehicle zero; 0.48% of 360,000 active; in the data active means activation above about 15%;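 further: untransfected CHO-K1 host cells lacking M1 receptor as counterscreen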
M1 PAM parental = nonselective activator or artifact in parental CHO-K1 calcium assay. ATP EC20, Fluo-8 calcium fluorescence; 0% at ATP EC20, 100% at ATP max. activation, % at 3 µM. 0.02% of 360,000 active. AID 602247;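 active means activation above the run cutoff, the mean activation of all test compounds plus 3 SD, cut at about 40% in these data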;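 further: peak over basal fluorescence ratio in a 140 s read after ATP addition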
Of the large screens only hits and unclear results are named; the others gave an inactive call.

COc1cc(C#N)c(NC(=S)N2CCN(C(=O)c3ccco3)CC2)cc1OC	none
CCN1C(=O)[C@H]2[C@@H](c3ccc(OC)cc3)N[C@]3(CCCN(CC4CCCCC4)C3=O)[C@H]2C1=O	none
Cc1nc(N)nc(N)c1-c1ccc(Cl)c(Cl)c1	CHRM1 antagonist 45.8
O=C(c1cccc(S(=O)(=O)N2CCOCC2)c1)N1CCN(C/C=C/c2ccccc2)CC1	CHRM1 antagonist 98
Cc1cn([C@H]2C[C@H](O)[C@@H](/C=C/C(=O)NCc3ccc4c(c3)OCO4)O2)c(=O)[nH]c1=O	none
CC(C)CCOc1ccc(C(=O)NCC(c2ccco2)N(C)C)cc1 (stereo not drawn)	CHRM1 antagonist 28
CCC(Oc1ccccc1)C(=O)Nc1ccc(S(=O)(=O)Nc2ncccn2)cc1 (stereo not drawn)	none
CCn1c2ccc(C)cc2c2nnc(SCCN3CCCCC3)nc21	CHRM1 antagonist 36.7
CCN1CCN(c2nc3c(c(=O)[nH]c(=O)n3C)n2CCSc2nc3ccccc3s2)CC1	CHRM1 agonist 29.9
Cc1ccc(S(=O)(=O)N2C[C@@H](C)[C@]3(C2)[C@H](O)[C@H](OC(=O)NC2CCCC2)C[C@H]2C(=O)N(c4ccccc4)C(=O)[C@H]23)cc1	none
Cn1c(Oc2ccc(Cl)cc2)c(C=O)c2ccccc21	CHO-K1 Ca antag 27
COc1ccc(C(C(=O)NCc2ccccc2)N(Cc2ccco2)C(=O)c2snc(C(N)=O)c2N)cc1OC (stereo not drawn)	none
COCCCNC(=O)Cc1coc2ccc3ccccc3c12	none
CC(C)(C)Cc1c(-c2ccc(Br)cc2)nc2ccc(Cl)cn12	CHRM1 antagonist 26.3
CC(C)(C)c1ccc(C(=O)N2[C@H](COCc3ccccc3)C=CS2(=O)=O)cc1	none
Cc1cc(O)cc(O)c1/C=N/NC(=O)c1ccc2c(c1)OCCO2	none
CC(C)NC(=O)C1(C)Cc2c(-c3ccc(N(C)C)cc3)ccnc2O1 (stereo not drawn)	none
Cc1ccccc1C(=O)N1CC(=O)Nc2ccc(F)cc2C1c1ccccc1 (stereo not drawn)	M1 ag parental 23
c1ccc(-c2ccccc2OCCN2CCCC2)cc1	CHRM1 antagonist 68
CCOC(=O)c1ccc(NC(=O)c2nc[nH]c2C(=O)N[C@H](C)CO)cc1	none
CC(C)C(C(=O)Nc1ccncc1)c1ccc(Cl)cc1 (stereo not drawn)	M1 ag parental 16.7
COc1cc(OC)cc(C2=Cc3ccccc3C(CC(C)=O)N2c2ccc(C#CCCO)cc2)c1 (stereo not drawn)	none (no result: CHRM1 agonist, CHRM1 antagonist, M1 PAM)
O=C(CCC1CCCN(Cc2ccc3c(c2)CCO3)C1)NCc1ccc(F)c(F)c1 (stereo not drawn)	CHRM1 antagonist 33
COC(=O)[C@]12CCCCC=C1N(Cc1ccc(Cl)cc1Cl)C(=O)[C@H](CC(=O)N1CCSCC1)C2	none (no result: CHRM1 agonist, CHRM1 antagonist, M1 PAM)
C[C@@H](NC(=O)c1nc[nH]c1C(=O)NCC(=O)OCc1ccccc1)c1ccccc1	CHRM1 antagonist 33.0
CC(C)Oc1cc(F)ccc1-c1cc(C(=O)NCc2ccccn2)[nH]n1	none
O=C(COC(=O)c1ccc(NS(=O)(=O)c2ccc3c(c2)OCCO3)cc1)NC1CCS(=O)(=O)C1 (stereo not drawn)	CHO-K1 Ca antag 25.1
O=C(c1ccco1)N1CCN(C(=O)c2ccco2)CC1	none
O=C1/C(=C/c2ccc(N3CCCC3)cc2)NC(=S)N1C1CC1	CHRM1 agonist 34, CHRM1 antagonist 35, CHO-K1 Ca antag 45, M1 ag parental 56
Cc1ncc(CN2CCCC(CCC(=O)NCc3ccc(F)c(F)c3)C2)s1 (stereo not drawn)	none
CCOC(=O)[C@]12CCCC=C1N(Cc1ccco1)C(=O)[C@H](CC(=O)NCCc1ccccc1OC)C2	none (no result: CHRM1 agonist, CHRM1 antagonist, M1 PAM)
CC(C)NC(=O)c1ccc2c(c1)N(Cc1ccccc1)C(=O)C(C)(C)O2	CHO-K1 Ca antag 24.4
CC(C)CN1C(=S)SC(C)(C)C1n1oc(=O)n(-c2ccccc2)c1=O (stereo not drawn)	none
CN1CCN(C(=O)Nc2ccc3c(c2)N(C)C(=O)c2ccccc2S3)CC1	none
N#CC1=C(N)OC2=C(CCc3ccccc32)C1c1ccccc1Cl (stereo not drawn)	CHRM1 antagonist 44
Cc1ccc(CCNC(=O)C2CCN(S(=O)(=O)c3c(C)nn(C)c3C)CC2)cc1	none
COCC1CCCN(C(=O)c2cc(COc3ccc4ncccc4c3)on2)C1 (stereo not drawn)	CHRM1 antagonist 34.5, CHO-K1 Ca antag 25.0
COC1=CC(C)C2CC3OC(O)CC4C(C)=C(OC)C(=O)C(C2(C)C1=O)C34C (stereo not drawn)	none
COc1ccc(-c2coc3c(C(=O)NCC4CC4)cccc23)c(C)c1	none
NS(=O)(=O)c1ccc(CNC(=O)C23CC4CC(CC(C4)C2)C3)cc1	CHO-K1 Ca antag 28
O=C1CC(c2cccs2)CC2=C1C(c1ccccc1)n1ncnc1N2 (stereo not drawn)	none
COc1cc(C(O)c2nc(-c3cccc(C#N)c3)cs2)ccc1F (stereo not drawn)	none
Cc1ccccc1Oc1ccc2c(c1)[C@@H]1C[C@H](N(C)C(=S)Nc3ccc(F)cc3)[C@H]([C@H](C)O)C(=O)N1CC2	none
CC(C)N(C(=O)COC(=O)c1cccnc1Cl)c1ccccc1	M1 PAM 31.8
N#Cc1ccccc1C[C@H](N)C(=O)NC[C@H]1O[C@@H](n2cnc3c(N)ncnc32)[C@H](O)[C@@H]1O	none
Cc1cc(CN(C)C(=O)c2cc(COc3ccc4ncccc4c3)on2)on1	none
CCOC(=O)c1oc2c(C)c(O)ccc2c(=O)c1-c1nncn1-c1ccccc1	CHO-K1 Ca antag 31
O=C(Nc1ccccc1)Nc1ccc(Br)cc1F	CHRM1 antagonist 46
Oc1ccc(C23CCCC2C2(CCCC2)c2ccc(O)cc2O3)c(O)c1 (stereo not drawn)	CHRM1 agonist 40, CHRM1 antagonist 38, M1 ag parental 24
Cc1ccc(S(=O)(=O)c2cccc(S(=O)(=O)N3CCCC3)c2)cc1S(=O)(=O)N1CCCC1	CHRM1 antagonist 55
Cc1cccc(CN2CCN(C3CN(Cc4ccc([N+](=O)[O-])cc4)S(=O)(=O)C3)CC2)c1 (stereo not drawn)	none
CN(C)CCCN(Cc1ccccc1)C(=S)Nc1ccc(SC(F)F)cc1	CHRM1 antagonist 88.5
OC[C@@H]1CN(Cc2cccnc2)C[C@H](n2cnc3c(NC4CCCC4)ncnc32)O1	none
C=CCn1c2ccccc2c2nnc(SCCN3CCCCC3)nc21	CHRM1 antagonist 53.3
CC(=O)Nc1ccc(S(=O)(=O)N2CCC3(CC2)CC(=O)c2ccccc2O3)cc1	CHRM1 antagonist 31.6
O=S1(=O)CCN(C2CC2)CC1	none

Screening data: PubChem, The Scripps Research Institute Molecular Screening Center
